Measurements from ChEMBL document CHEMBL3988442, “University of Dundee, Small-Polar-MMV Screening Library” (2021).
About 13,000 (27%) of roughly 48,000 compounds showed an effect of 50% or more. The list shows a part of the results.

System: Wolbachia pipientis
Experiment: Anti-Wolbachia Cell-Based Screen
Assay type: functional
Design: scale not given: in the data most compounds retested in dose-response had high values
Settings: 5 µM

Compared with `CCc1ccc(O)c(C(=O)N2CCN(CC(=O)N3CCCCC3)CC2)c1`, `COC(=O)N1CCCN(C(=O)NCc2ccc(Cl)s2)CC1` is higher in “Percent Effect” value: -4.126% for the first, 11.92% for the second.

Compared with `O=C(NS(=O)(=O)c1cc(Cl)sc1Cl)c1cccc2c1OCCO2`, `Cc1ccc(C(=O)NS(=O)(=O)Cc2ccon2)c(C)c1` is lower in “Percent Effect” value: -19.53% for the first, -32.05% for the second.

Going from `COc1cccc(C(=O)NCc2ccccc2S(=O)(=O)N(C)C)c1` to `COc1cc(C)sc1C(=O)NCCC(=O)N(C)c1ccccc1`, the “Percent Effect” value falls from 16.54% to -9.675%.

Going from `CSCCN(C)C(=O)C1(c2ccc(F)cc2F)CCOCC1` to `CCC(CNC(=O)Cc1cc(C)on1)Oc1cccc(F)c1` (centres undefined), the “Percent Effect” value rises from -17.49% to 6.278%.

First: CCOCCC(=O)NCC(C)c1ccsc1 (centres undefined)
Second: CC(C)CN(Cc1ccsc1)C(=O)CCCn1cncn1
The “Percent Effect” value of the first is lower: 1.929% for the first, 5.825% for the second.

First: Cc1ccc(CN2CC[C@H]3C[C@@H](c4nc(C5CC5)cs4)O[C@@H]3C2)o1
Second: Cc1ccc(CNCc2nnc3n2CCCC3C(F)(F)F)o1 (centres undefined)
The “Percent Effect” value of the first is lower: -2.385% for the first, 18.11% for the second.

Compared with `CCOCC(=O)N1CCC2(CC1)CC(c1ccccc1)CO2` (centres undefined), `CCC(=O)N1CCC2(CC1)CC(Oc1ccccc1)CO2` (centres undefined) is lower in “Percent Effect” value: 118.3% for the first, -6.284% for the second.

Going from `O=C(CC1CC1)N1CCC2(CC1)CC(Oc1ccccc1)CO2` (centres undefined) to `Cn1cc(C2COC3(CCN(C(=O)Cc4ccccc4)CC3)C2)cn1` (centres undefined), the “Percent Effect” value rises from -7.215% to 95.06%.

First: CC1COC2(CCN(C(=O)Cc3ccncc3)CC2)C1.O=C(O)C(F)(F)F (centres undefined)
Second: O=C(Cc1ccncc1)N1CCC2(CC1)CC(c1ccccc1)CO2.O=C(O)C(F)(F)F (centres undefined)
The “Percent Effect” value of the first is lower: 99.32% for the first, 104.1% for the second.

First: O=C(O)C(F)(F)F.O=C(c1ccccc1)N1CCC[C@]2(C[C@@H](OCc3ccncc3)CO2)C1
Second: O=C(C1CC1)N1CCC[C@]2(C[C@@H](OCc3ccncc3)CO2)C1.O=C(O)C(F)(F)F
The “Percent Effect” value of the first is higher: 6.805% for the first, 6.09% for the second.

Going from `Cn1cc(C2CN(C(=O)Cc3coc(-c4ccccc4)n3)CCO2)cn1` (centres undefined) to `Cn1cc(C2CCCN2C(=O)CCCOCc2ccccc2)cn1` (centres undefined), the “Percent Effect” value rises from -11.89% to 2.254%.

Compared with `CN(Cc1ccncc1)C1COC2(CCN(c3ncc(F)cn3)CC2)C1.O=C(O)C(F)(F)F.O=C(O)C(F)(F)F` (centres undefined), `O=C(Cc1cccnc1)N1CCC2(CC1)CCN(C1CCOCC1)C2.O=C(O)C(F)(F)F.O=C(O)C(F)(F)F` is higher in “Percent Effect” value: -12.58% for the first, -0.7381% for the second.

First: O=C(Cc1cccnc1)N1CCC2(CC1)CCN(C1CCOCC1)CC2.O=C(O)C(F)(F)F.O=C(O)C(F)(F)F
Second: CC(C)CC(=O)N1CC[C@H]2N(C)CC[C@@]2(C(=O)Nc2cccnc2)CC1.O=C(O)C(F)(F)F.O=C(O)C(F)(F)F
The “Percent Effect” value of the first is lower: 1.334% for the first, 92.3% for the second.

Going from `CC1(CNS(=O)(=O)c2cccc(C(=O)N3CCSCC3)c2)COC1` to `Cc1nn(C(C)C)c(C)c1S(=O)(=O)Nc1cccc(C(=O)O)c1`, the “Percent Effect” value falls from 5.198% to 0.846%.

First: N#Cc1ccnc(N2CCN(CC(O)c3c(F)cccc3F)CC2)c1 (centres undefined)
Second: O=C(CN1CCN(c2nccs2)CC1)Nc1cccnc1
The “Percent Effect” value of the first is lower: -15.75% for the first, 105.2% for the second.

Going from `CC(CCn1cccn1)NCc1n[nH]c2c1CCCCC2` (centres undefined) to `CCn1ccnc1CN1CCN(CC(O)Cn2cccn2)CC1` (centres undefined), the “Percent Effect” value rises from -18.85% to -2.692%.

Compared with `O=S(=O)(NCCNc1ccc(-n2cccc2)nn1)c1ccccc1`, `CC(C)N(C)CCNC(=O)NCc1ccccc1-n1cccn1` is higher in “Percent Effect” value: -5.245% for the first, -1.809% for the second.

First: COC(=O)[C@@H]1Cc2ncn(C)c2CN1S(=O)(=O)c1ccc(Cl)cc1
Second: Cn1cc(S(=O)(=O)Nc2ccc(Cl)cn2)cc1C(N)=O
The “Percent Effect” value of the first is lower: -5.674% for the first, 6.201% for the second.

First: Cc1cc2[nH]c(CN3CCOC(c4ccc(Cl)cc4)C3)cc(=O)n2n1 (centres undefined)
Second: Cc1ccc(NCc2ccco2)cc1N1CCOC1=O
The “Percent Effect” value of the first is higher: -2.359% for the first, -6.269% for the second.

Going from `CCN1CC[C@@]2(C(=O)N3CCOCC3)CCN(C(=O)CC(C)C)CC[C@@H]12.O=C(O)C(F)(F)F` to `CCN1CC[C@@]2(C(=O)N(C)C)CCN(C(=O)NC(C)C)CC[C@@H]12`, the “Percent Effect” value rises from -11.51% to -5.445%.

Compared with `Cc1ccc(CNC(=O)C2CCN(C(=O)C(C)C)CC2)n1C`, `CC(C)C(=O)N1CC[C@H]2N(C)CC[C@@]2(C(=O)Nc2ccccc2)CC1` is higher in “Percent Effect” value: -14.75% for the first, 108.6% for the second.

First: CS(=O)(=O)N1C[C@H](C(=O)Nc2cccnc2)[C@@H]2CCO[C@@H]2C1.O=C(O)C(F)(F)F
Second: CC(C)C(=O)N1CC[C@H]2N(C)CC[C@@]2(C(=O)Nc2cccnc2)CC1.O=C(O)C(F)(F)F.O=C(O)C(F)(F)F
The “Percent Effect” value of the first is lower: -6.028% for the first, 118.9% for the second.

Compared with `CNC(=O)N1CC[C@H]2N(C)CC[C@@]2(C(=O)Nc2ccccc2)CC1`, `CC(C)NC(=O)N1CC[C@H]2N(C)CC[C@@]2(C(=O)Nc2cccnc2)CC1` is higher in “Percent Effect” value: 2.294% for the first, 104% for the second.

Going from `O=C(Nc1cccnc1)N1CCC(n2ccc(C(F)(F)F)n2)CC1` to `CC1CN(CC(=O)Nc2cccnc2)CCN1c1nccs1` (centres undefined), the “Percent Effect” value rises from -10.86% to 0.898%.

Going from `CC(C)C(=O)N1CCc2nc(C(=O)Nc3cccnc3)sc2CC1` to `Cc1csc(N2CCN(CC(=O)Nc3cccnc3)CC2C)n1` (centres undefined), the “Percent Effect” value rises from 0.3042% to 114.5%.

First: CCC[C@H]1CN(CCCO)C[C@@H]1NC(=O)Cn1cc(C)cn1
Second: O=C(CN1CCOC(Cn2cccn2)C1)NCc1cccs1 (centres undefined)
The “Percent Effect” value of the first is lower: -8.445% for the first, 2.249% for the second.

Compared with `CCN(Cc1cc(F)c(OC)c(Cl)c1)Cc1nc(COC)no1`, `COCCOc1ccnc(-c2noc([C@@H]3CCCN3CC(C)C)n2)c1` is higher in “Percent Effect” value: -30.92% for the first, -7.911% for the second.

Going from `Cc1ccc(OCC(C)NS(=O)(=O)Cc2ccon2)cc1` (centres undefined) to `Cc1ccc(OCC(C)NS(C)(=O)=O)cc1` (centres undefined), the “Percent Effect” value falls from 103.4% to 1.319%.

First: CC(C)CC(CO)NS(=O)(=O)Cc1ccon1 (centres undefined)
Second: Cc1cc(C(=O)NS(=O)(=O)Cc2ccon2)c(C)n1C(C)C
The “Percent Effect” value of the first is higher: 92.95% for the first, 19.94% for the second.

Compared with `O=C(CCc1cccc(Cl)c1)NS(=O)(=O)Cc1ccon1`, `O=C(NS(=O)(=O)Cc1ccon1)c1ccsc1` is lower in “Percent Effect” value: -7.174% for the first, -7.233% for the second.

First: Cc1ccc(OCC(C)NS(=O)(=O)N(C)C)cc1 (centres undefined)
Second: CC(CCc1ccc(F)c(F)c1)NS(=O)(=O)Cc1ccon1 (centres undefined)
The “Percent Effect” value of the first is lower: -6.618% for the first, 102% for the second.

Compared with `CN1CCN(c2ncnc3c2c(C(=O)NC2CC2)c2ccccn23)CC1`, `O=C(CCN1CCCN(c2nccs2)CC1)Nc1ccccc1` is higher in “Percent Effect” value: -8.273% for the first, 4.493% for the second.

First: CC1CN(CC(=O)NC(=O)NCc2cccs2)CCN1CC(F)(F)F (centres undefined)
Second: CC1CN(CC(=O)NCc2cccs2)CCN1c1nccs1 (centres undefined)
The “Percent Effect” value of the first is lower: 103.7% for the first, 105.4% for the second.

Compared with `Cc1csc(N2CCN(CCc3ccccn3)CC2C)n1` (centres undefined), `Cc1csc(N2CCN(CC(=O)Nc3nncs3)CC2C)n1` (centres undefined) is lower in “Percent Effect” value: 3.431% for the first, 1.073% for the second.

Going from `O=C(CN1C[C@H]2CC[C@@H]1CN(Cc1ccccn1)C2)NCc1cccs1` to `C[C@@H]1CN(Cc2ccccc2)CCN1C(=O)NCc1nccs1`, the “Percent Effect” value falls from 1.062% to -1.817%.

First: CC1CN(C(=O)NCc2ccn(C)c2)CCN1CC(F)(F)F (centres undefined)
Second: Cc1ccc(CNCCC(O)(c2nccn2C)C(F)(F)F)o1 (centres undefined)
The “Percent Effect” value of the first is higher: -7.034% for the first, -16.77% for the second.

First: Cc1ccccc1CN1CCN(CC(=O)Nc2cccnc2)CC1
Second: CC1CN(CC(=O)Nc2ccncc2)CCN1c1nccs1 (centres undefined)
The “Percent Effect” value of the first is lower: 7.585% for the first, 150.9% for the second.

First: CC(C)COCCC(=O)Nc1cc(-n2nnnc2C2CC2)ccc1F
Second: CC(C)CN1CCCC1c1ccc(C(=O)Nc2cc[nH]n2)s1 (centres undefined)
The “Percent Effect” value of the first is lower: 3.649% for the first, 6.388% for the second.

First: CC1CN(CC(=O)Nc2nncs2)CCN1c1nccs1 (centres undefined)
Second: Cc1cc(C)c2cc(C(=O)N3CCN(Cc4ccco4)CC3)[nH]c2c1
The “Percent Effect” value of the first is lower: -0.151% for the first, 21.49% for the second.

First: CCSC(C)C(=O)N1CCC(c2nn(C)c(=O)n2-c2ccccc2)CC1 (centres undefined)
Second: Cc1cc(C)c2cc(CNCc3ccccc3)c3nn(C)c(=O)n3c2c1
The “Percent Effect” value of the first is higher: -5.623% for the first, -7.626% for the second.

Going from `Nc1ncncc1-c1noc([C@@H]2CCCN2CC2CC2)n1` to `c1cc(-c2noc([C@@H]3CCCN3CC3CC3)n2)cc(N2CCCC2)n1`, the “Percent Effect” value rises from -1.832% to 1.663%.

First: OCCCN1CCCC1c1ccc(Br)cc1 (centres undefined)
Second: OCCOCCN1CCCC1c1cccc(Cl)c1 (centres undefined)
The “Percent Effect” value of the first is lower: -3.155% for the first, -3.053% for the second.

Going from `c1cc(C2CCCN2CC2CCCCC2)n[nH]1` (centres undefined) to `c1cc(C2CCCN2CC2CC2)n[nH]1` (centres undefined), the “Percent Effect” value rises from 159.6% to 189.2%.

Compared with `CC(C)CN1CCCC1c1cc[nH]n1` (centres undefined), `OCCN1CCCCC1c1cc[nH]n1` (centres undefined) is higher in “Percent Effect” value: 114.8% for the first, 167% for the second.

Going from `c1cc(-c2c[nH]c([C@@H]3COCCN3CC3CC3)n2)ccn1` to `CN1CCC(c2n[nH]c(=O)n2CC2CCCCC2)CC1`, the “Percent Effect” value rises from -6.01% to 16.1%.

Compared with `CC(C)NC(=O)CCNC(=O)c1cc(F)ccc1NS(C)(=O)=O`, `CCOc1ccc(C(=O)N(C)C)cc1NC(=O)c1ccsc1` is higher in “Percent Effect” value: -9.152% for the first, 9.824% for the second.

First: CCc1nncn1CCNC(=O)Nc1ccc(OC)c(C)c1
Second: CCn1ccnc1S(=O)(=O)Cc1c(C)cc(C)c(C(C)=O)c1C
The “Percent Effect” value of the first is higher: -6.777% for the first, -13.95% for the second.

Compared with `Cc1cc(C)c2cc(CNCc3cccnc3)c3nn(C)c(=O)n3c2c1`, `Cc1cc(C)c2cc(CNCc3ccco3)c3nn(C)c(=O)n3c2c1` is lower in “Percent Effect” value: 113.3% for the first, 111.5% for the second.

Going from `Cc1cc(C)c2cc(CNCc3ccc(C)o3)c3nn(C)c(=O)n3c2c1` to `CCOc1cccc(CNC(=O)C(C)(C)C#N)c1OC(F)F`, the “Percent Effect” value falls from 122.6% to -15.69%.

For `COc1ccc(Oc2ccc(C(F)(F)F)cn2)cc1CN1CCCC1`, the “Percent Effect” value was -1.522%.
